Of roughly 7,900 targets only a part is listed; those with a hit were picked by preference. About 0.6% of all pairs of compound and target were hits. A number with no mark means an inactive call.
Legend:
Test in all cases: log2 fold change, soluble protein after heating vs DMSO (PISA); higher = thermal stabilisation; K562 cells, 10 uM, 30 min; active = over 0.2 and 3.5 SD of the protein, either way, in both replicates (recomputed)
IRAK-1-4 Inhibitor I = compound: C1COCCN1CCN2C3=CC=CC=C3N=C2NC(=O)C4=CC(=CC=C4)[N+](=O)[O-] [IRAK-1-4 Inhibitor I]
Method in brief: (§1)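 K562 cells at 2×10^6 cells/mL were exposed to 10 μM compound for 30 min, then aliquots were heated for 3 min across 48°C-58°C, pooled, and extracted in PBS containing 0.5% NP-40 at 4°C. The supernatant after 21,000xg for 90 min was taken as soluble protein and measured by TMTpro 16plex LC-MS/MS with channel sums equalised. Thermal stability is reported relative to control samples, with values from duplicates. Fold changes are given on a log2 scale.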

ibrutinib = compound: C=CC(=O)N1CCC[C@@H](n2nc(-c3ccc(Oc4ccccc4)cc3)c3c(N)ncnc32)C1 [ibrutinib]
Method in brief: as §1

[1] = compound: CC(=O)c1cnc2ccc(-c3cc(Cl)c(O)c(Cl)c3)nc2c1N[C@H]1CC[C@H](CN(C)C)CC1
Method in brief: as §1

ralimetinib = compound: CC(C)(C)Cn1c(N)nc2ccc(-c3[nH]c(C(C)(C)C)nc3-c3ccc(F)cc3)nc21 [ralimetinib]
Method in brief: as §1

[2] = compound: CC(C)(O)CC(=O)NCCn1ccc2ncnc(Nc3ccc(Oc4cccc(C(F)(F)F)c4)c(Cl)c3)c21
Method in brief: as §1

[3] = compound: CC(C)C1=C2N=C(C=C(N2N=C1)NCC3=CC=CC=C3)NCCCCCCN
Method in brief: as §1

[4] = compound: CC(C)C[C@@H](C=O)NC(=O)[C@H](CC(C)C)NC(=O)[C@H](CC(C)C)NC(=O)OCc1ccccc1
Method in brief: as §1

pinometostat = compound: CC(C)N(C[C@H]1O[C@@H](n2cnc3c(N)ncnc32)[C@H](O)[C@@H]1O)[C@H]1C[C@@H](CCc2nc3cc(C(C)(C)C)ccc3[nH]2)C1 [pinometostat]
Method in brief: as §1

[5] = compound: CC1=C(C(CC(=O)N1)C2=CC=C(C=C2)C(F)(F)F)C(=O)NC3=C(C=C4C(=C3)C=NN4)F
Method in brief: as §1

[6] = compound: CC1=C(C2=C(C=C1)C(=O)C3=CC=CC=C3N2CCCN)C
Method in brief: as §1

[7] = compound: CC1=C(C=C(C=C1)NC(=O)C2=CC(=CC=C2)C(C)(C)C#N)NC3=CC4=C(C=C3)N=CN(C4=O)C
Method in brief: as §1

[8] = compound: CC1=C(C=C(C=C1)NC(=O)C2=CC(=CC=C2)N(C)C)NC(=O)C3=CC=C(C=C3)O
Method in brief: as §1

[9] = compound: CC1=CC=C(C=C1)SC2=C3C=C(SC3=CN=C2)C(=O)N
Method in brief: as §1

[10] = compound: CC1=NC(=CC=C1)C2=C(N=C(N2)C(C)(C)C)C3=CC4=NC=CN=C4C=C3
Method in brief: as §1

Nexturastat A = compound: CCCCN(Cc1ccc(C(=O)NO)cc1)C(=O)Nc1ccccc1 [Nexturastat A]
Method in brief: as §1

vemurafenib = compound: CCCS(=O)(=O)Nc1ccc(F)c(C(=O)c2c[nH]c3ncc(-c4ccc(Cl)cc4)cc23)c1F [vemurafenib]
Method in brief: as §1

[11] = compound: CCCS(=O)(=O)Nc1ccc(F)c(C(=O)c2c[nH]c3ncc(Cl)cc23)c1F
Method in brief: as §1

[12] = compound: CCCc1cc(C)[nH]c(=O)c1CNC(=O)c1cc(-c2ccnc(N3CCN(C)CC3)c2)cc2c1cnn2C(C)C
Method in brief: as §1

givinostat = compound: CCN(CC)Cc1ccc2cc(COC(=O)Nc3ccc(C(=O)NO)cc3)ccc2c1 [givinostat]
Method in brief: as §1

barasertib = compound: CCN(CCCOc1ccc2c(Nc3cc(CC(=O)Nc4cccc(F)c4)[nH]n3)ncnc2c1)CCOP(=O)(O)O [barasertib]
Method in brief: as §1

Sequence of UniProt Q7Z3J2 (Q7Z3J2 whole entry, looked up): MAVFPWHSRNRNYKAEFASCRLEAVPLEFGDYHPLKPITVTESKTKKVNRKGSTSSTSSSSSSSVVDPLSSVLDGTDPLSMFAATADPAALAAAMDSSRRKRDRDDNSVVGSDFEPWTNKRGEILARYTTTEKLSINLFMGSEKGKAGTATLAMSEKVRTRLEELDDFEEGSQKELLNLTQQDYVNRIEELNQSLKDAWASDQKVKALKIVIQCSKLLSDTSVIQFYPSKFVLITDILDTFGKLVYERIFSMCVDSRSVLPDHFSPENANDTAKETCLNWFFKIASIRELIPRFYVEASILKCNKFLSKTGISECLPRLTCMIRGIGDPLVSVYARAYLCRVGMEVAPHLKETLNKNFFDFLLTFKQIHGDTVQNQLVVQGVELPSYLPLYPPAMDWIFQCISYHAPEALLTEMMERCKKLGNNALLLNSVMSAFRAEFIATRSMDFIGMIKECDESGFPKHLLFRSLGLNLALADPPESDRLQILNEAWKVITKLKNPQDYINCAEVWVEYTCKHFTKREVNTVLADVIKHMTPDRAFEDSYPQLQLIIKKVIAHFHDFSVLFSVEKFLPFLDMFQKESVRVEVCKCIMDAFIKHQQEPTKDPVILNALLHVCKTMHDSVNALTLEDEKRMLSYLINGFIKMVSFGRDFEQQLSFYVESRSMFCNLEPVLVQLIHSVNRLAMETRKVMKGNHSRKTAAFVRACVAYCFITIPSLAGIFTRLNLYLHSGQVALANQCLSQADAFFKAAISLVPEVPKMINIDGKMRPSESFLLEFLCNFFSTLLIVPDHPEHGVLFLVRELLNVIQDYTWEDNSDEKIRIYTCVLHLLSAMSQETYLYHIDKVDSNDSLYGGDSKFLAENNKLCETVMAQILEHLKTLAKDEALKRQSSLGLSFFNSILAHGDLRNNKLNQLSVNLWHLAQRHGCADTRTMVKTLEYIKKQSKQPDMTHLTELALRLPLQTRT
Sequence of UniProt O75554 (O75554 whole entry, looked up): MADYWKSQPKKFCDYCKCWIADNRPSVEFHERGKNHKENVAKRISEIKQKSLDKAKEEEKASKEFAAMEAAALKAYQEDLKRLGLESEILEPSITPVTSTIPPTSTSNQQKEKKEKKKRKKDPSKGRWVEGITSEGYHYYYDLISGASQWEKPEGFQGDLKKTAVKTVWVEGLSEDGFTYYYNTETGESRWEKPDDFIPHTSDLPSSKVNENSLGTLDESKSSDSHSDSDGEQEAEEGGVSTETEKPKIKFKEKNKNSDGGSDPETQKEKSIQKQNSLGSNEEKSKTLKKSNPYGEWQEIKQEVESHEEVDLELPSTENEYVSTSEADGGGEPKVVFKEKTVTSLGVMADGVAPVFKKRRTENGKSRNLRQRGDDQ
Sequence of UniProt Q14157 (Q14157 whole entry, looked up): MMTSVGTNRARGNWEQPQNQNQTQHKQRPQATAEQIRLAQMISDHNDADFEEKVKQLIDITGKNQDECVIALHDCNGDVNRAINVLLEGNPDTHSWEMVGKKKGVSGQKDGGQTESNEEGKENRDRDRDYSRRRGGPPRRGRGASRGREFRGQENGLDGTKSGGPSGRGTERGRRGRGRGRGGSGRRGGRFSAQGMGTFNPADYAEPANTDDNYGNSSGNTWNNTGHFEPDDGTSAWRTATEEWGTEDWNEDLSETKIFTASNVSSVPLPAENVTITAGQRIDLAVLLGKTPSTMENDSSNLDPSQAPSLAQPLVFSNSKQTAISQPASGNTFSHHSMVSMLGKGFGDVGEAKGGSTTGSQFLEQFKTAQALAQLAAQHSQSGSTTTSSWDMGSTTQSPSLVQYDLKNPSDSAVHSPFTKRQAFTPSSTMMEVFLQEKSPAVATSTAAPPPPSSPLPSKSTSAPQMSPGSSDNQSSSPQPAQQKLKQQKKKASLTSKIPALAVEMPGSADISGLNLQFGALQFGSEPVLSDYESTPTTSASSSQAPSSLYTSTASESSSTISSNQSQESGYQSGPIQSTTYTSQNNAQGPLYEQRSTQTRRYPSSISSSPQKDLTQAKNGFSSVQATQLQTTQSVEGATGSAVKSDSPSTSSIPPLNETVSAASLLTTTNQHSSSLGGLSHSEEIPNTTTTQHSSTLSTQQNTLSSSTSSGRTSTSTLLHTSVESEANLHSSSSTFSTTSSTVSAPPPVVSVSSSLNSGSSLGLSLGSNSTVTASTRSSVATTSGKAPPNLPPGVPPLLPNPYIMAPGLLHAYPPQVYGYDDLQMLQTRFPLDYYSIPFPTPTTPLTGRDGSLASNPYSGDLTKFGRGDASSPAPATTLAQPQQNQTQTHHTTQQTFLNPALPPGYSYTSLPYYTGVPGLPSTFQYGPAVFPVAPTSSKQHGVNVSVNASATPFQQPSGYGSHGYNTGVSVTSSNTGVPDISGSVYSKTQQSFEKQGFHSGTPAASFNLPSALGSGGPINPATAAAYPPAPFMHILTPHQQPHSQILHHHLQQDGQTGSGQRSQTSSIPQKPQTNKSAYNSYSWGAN
Sequence of UniProt O14773 (O14773 whole entry, looked up): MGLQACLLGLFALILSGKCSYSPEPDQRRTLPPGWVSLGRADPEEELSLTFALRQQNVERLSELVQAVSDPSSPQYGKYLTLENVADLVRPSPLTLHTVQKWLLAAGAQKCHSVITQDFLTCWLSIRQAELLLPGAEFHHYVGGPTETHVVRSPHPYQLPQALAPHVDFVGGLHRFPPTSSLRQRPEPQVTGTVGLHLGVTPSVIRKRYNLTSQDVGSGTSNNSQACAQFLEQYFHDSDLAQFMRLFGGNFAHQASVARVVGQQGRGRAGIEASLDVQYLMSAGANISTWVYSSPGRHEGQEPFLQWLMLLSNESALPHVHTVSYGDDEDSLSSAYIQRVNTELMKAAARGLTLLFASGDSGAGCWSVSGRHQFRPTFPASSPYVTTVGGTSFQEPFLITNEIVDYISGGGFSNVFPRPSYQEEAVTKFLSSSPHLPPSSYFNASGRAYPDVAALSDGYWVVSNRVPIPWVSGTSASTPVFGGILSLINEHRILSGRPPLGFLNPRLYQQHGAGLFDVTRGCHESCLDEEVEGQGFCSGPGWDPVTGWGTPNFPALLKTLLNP
Sequence of UniProt Q5R3I4 (Q5R3I4 whole entry, looked up): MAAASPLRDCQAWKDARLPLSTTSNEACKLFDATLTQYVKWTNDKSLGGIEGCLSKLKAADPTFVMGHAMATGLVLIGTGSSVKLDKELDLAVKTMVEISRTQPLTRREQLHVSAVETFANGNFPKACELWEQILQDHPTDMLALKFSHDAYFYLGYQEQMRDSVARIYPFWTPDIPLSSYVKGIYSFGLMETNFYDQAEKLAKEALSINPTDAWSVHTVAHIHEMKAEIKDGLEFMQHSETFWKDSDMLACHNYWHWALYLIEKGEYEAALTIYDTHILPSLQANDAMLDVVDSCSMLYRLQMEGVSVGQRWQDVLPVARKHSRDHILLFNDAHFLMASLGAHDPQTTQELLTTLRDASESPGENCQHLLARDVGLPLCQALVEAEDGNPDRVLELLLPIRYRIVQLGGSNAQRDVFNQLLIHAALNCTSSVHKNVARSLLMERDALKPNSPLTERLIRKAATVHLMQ
Sequence of UniProt Q9H269 (Q9H269 whole entry, looked up): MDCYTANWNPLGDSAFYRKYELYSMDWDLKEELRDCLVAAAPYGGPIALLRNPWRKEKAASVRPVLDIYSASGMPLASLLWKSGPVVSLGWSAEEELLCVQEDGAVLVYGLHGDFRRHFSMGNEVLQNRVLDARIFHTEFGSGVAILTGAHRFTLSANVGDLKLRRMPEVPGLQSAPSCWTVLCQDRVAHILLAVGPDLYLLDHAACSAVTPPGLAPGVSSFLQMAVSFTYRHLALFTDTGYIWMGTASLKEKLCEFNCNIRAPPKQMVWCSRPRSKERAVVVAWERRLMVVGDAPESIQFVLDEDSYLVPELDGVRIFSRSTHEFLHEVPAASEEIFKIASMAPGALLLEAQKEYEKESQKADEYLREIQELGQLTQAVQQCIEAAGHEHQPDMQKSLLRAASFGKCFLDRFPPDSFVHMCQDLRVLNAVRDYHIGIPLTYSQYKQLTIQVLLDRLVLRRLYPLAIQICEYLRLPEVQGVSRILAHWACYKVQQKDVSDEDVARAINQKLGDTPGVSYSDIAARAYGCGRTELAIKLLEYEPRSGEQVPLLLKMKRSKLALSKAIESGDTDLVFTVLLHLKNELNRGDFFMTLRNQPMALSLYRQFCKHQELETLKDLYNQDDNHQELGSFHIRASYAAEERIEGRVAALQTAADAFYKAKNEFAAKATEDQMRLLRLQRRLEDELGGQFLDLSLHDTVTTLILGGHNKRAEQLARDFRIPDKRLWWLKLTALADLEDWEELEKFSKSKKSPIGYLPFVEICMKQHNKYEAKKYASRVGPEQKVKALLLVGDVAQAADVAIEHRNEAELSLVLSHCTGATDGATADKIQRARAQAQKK
Sequence of UniProt Q9C037 (Q9C037 whole entry, looked up): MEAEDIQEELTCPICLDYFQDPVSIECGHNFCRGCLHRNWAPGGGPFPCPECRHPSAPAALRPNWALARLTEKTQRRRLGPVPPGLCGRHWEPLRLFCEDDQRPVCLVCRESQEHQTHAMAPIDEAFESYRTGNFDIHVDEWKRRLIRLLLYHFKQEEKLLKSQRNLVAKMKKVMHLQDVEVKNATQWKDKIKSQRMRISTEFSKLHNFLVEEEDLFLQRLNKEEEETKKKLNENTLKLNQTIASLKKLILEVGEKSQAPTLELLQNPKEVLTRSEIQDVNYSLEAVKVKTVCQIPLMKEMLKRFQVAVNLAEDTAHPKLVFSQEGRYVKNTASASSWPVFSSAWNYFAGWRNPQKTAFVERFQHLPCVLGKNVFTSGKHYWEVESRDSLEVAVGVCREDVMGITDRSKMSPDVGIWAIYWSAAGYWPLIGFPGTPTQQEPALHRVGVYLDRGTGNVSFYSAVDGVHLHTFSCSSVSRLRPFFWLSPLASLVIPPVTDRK
Sequence of UniProt O43617 (O43617 whole entry, looked up): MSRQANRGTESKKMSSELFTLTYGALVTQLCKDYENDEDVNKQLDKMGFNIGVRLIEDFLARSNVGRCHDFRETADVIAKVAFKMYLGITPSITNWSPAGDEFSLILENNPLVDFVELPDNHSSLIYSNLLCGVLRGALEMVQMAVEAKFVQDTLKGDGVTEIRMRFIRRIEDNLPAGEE

Target | log2 fold change (IRAK-1-4 Inhibitor I) | log2 fold change (ibrutinib) | log2 fold change [1] | log2 fold change (ralimetinib) | log2 fold change [2] | log2 fold change [3] | log2 fold change [4] | log2 fold change (pinometostat) | log2 fold change [5] | log2 fold change [6] | log2 fold change [7] | log2 fold change [8] | log2 fold change [9] | log2 fold change [10] | log2 fold change (Nexturastat A) | log2 fold change (vemurafenib) | log2 fold change [11] | log2 fold change [12] | log2 fold change (givinostat) | log2 fold change (barasertib)
VPS35L (UniProt Q7Z3J2) | -0.012 | -0.006 | -0.028 | 0.05 | -0.097 | -0.046 | 0.036 | 0.043 | -0.013 | 0.024 | 0.024 | -0.031 | -0.052 | -0.022 | 0.05 | 0.003 | 0.049 | 0.086 | 0.03 | 0.07
WBP4 (UniProt O75554) | 0.082 | -0.001 | 0.033 | -0.057 | -0.001 | 0.098 | 0.041 | -0.06 | -0.003 | 0.02 | 0.105 | 0.044 | 0.057 | -0.036 | -0.047 | 0.022 | 0.011 | 0 | -0.043 | -0.022
UBC (UniProt P0CG48) | 0.022 | 0.027 | 0.033 | -0.064 | 0.008 | 0.167 | 0.296 (active) | 0.042 | -0.018 | 0.281 (active) | 0.007 | -0.091 | -0.001 | -0.032 | 0.151 | -0.016 | -0.08 | -0.017 | 0.028 | -0.018
USP7 (UniProt Q93009) | -0.102 | -0.021 | -0.078 | 0 | -0.172 | -0.198 | 0.012 | 0.024 | 0 | 0.17 | 0.054 | -0.046 | 0.007 | 0.012 | 0.015 | 0.036 | 0.068 | 0 | 0.083 | 0.073
TRAPPC3 (UniProt O43617) | 0.03 | -0.032 | -0.056 | -0.083 | -0.033 | -0.105 | 0.001 | -0.029 | 0.031 | 0.008 | 0 | 0.023 | 0.061 | 0.042 | -0.218 (active) | 0.023 | 0.01 | -0.006 | -0.051 | 0.025
WDR46 (UniProt O15213) | -0.159 | 0.099 | 0.15 | 0.175 | 0.066 | 0.192 | 0.154 | 0.242 | 0.033 | -0.382 | 0.039 | -0.021 | -0.001 | -0.102 | 0.216 | -0.135 | -0.026 | 0.136 | -0.05 | -0.064
TTC4 (UniProt O95801) | -0.058 | -0.031 | -0.052 | 0.168 | -0.072 | -0.119 | 0.024 | -0.015 | -0.001 | 0 | 0.051 | -0.066 | 0.032 | 0.046 | 0.052 | 0.059 | 0.106 | 0.013 | -0.015 | 0.072
UBR2 (UniProt Q8IWV8) | 0.002 | -0.102 | -0.11 | 0.029 | -0.086 | -0.058 | 0.351 (active) | 0.137 | -0.01 | 0.076 | 0.079 | -0.08 | 0.048 | -0.03 | 0.078 | 0.029 | 0.037 | -0.038 | 0.192 | 0.046
TRAPPC11 (UniProt Q7Z392) | -0.007 | 0.001 | -0.048 | 0.034 | -0.063 | -0.064 | 0.012 | 0.032 | -0.048 | 0.028 | 0.098 | 0.01 | -0.014 | -0.053 | 0.046 | 0.033 | 0.025 | -0.012 | 0.037 | 0.025
UBAP2L isoform 1 (UniProt Q14157) | 0.076 | -0.006 | 0.007 | -0.025 | 0.016 | 0.103 | 0.029 | -0.031 | 0.073 | 0.055 | -0.057 | 0.035 | -0.016 | 0.025 | 0.012 | -0.083 | 0.246 (active) | -0.045 | -0.261 (active) | -0.011
TOE1 (UniProt Q96GM8) | -0.15 | -0.031 | 0.089 | 0.012 | 0.005 | 0.042 | 0.09 | 0.077 | -0.067 | -0.228 | 0.099 | 0.056 | -0.012 | -0.109 | 0.078 | -0.016 | 0.048 | 0.059 | -0.055 | -0.063
TPP1 (UniProt O14773) | -0.007 | -0.01 | -0.006 | -0.025 | 0.059 | -0.492 (active) | 0.043 | -0.052 | 0.025 | -0.009 | 0.006 | 0.037 | 0.02 | 0.03 | -0.007 | -0.006 | -0.021 | 0 | -0.015 | -0.018
TTC38 (UniProt Q5R3I4) | 0.129 | -0.048 | 0.023 | 0.017 | -0.204 | -0.06 | -0.195 | 0.027 | -0.081 | 0.801 (active) | -0.039 | 0.405 | 0.127 | 0.019 | 1.05 (active) | 0.031 | 0.012 | 0.141 | 0.938 (active) | 0.023
VPS16 (UniProt Q9H269) | 0.028 | -0.073 | -0.02 | 0.043 | -0.154 | -0.29 | -0.035 | 0.1 | 0.006 | 0.061 | 0.023 | 0.011 | 0.032 | -0.013 | 0.038 | 0.017 | 0.109 | 0 | 0.075 | -0.086
TMEM120A (UniProt Q9BXJ8) | -0.066 | -0.183 | -0.068 | -0.003 | -0.429 | -0.006 | -0.078 | 0.093 | -0.065 | 0.051 | 0.181 | 0.007 | 0.115 | -0.004 | -0.259 | 0.06 | 0.085 | -0.007 | 0.116 | -0.006
TRIM4 (UniProt Q9C037) | -0.157 | 0.173 | -0.063 | 0.023 | -0.183 | -0.078 | -0.013 | 0.173 | -0.023 | 0.089 | -0.031 | 0.023 | -0.029 | -0.076 | 0.1 | -0.297 | -0.041 | 0.046 | -0.086 | 0.011

Reference: the supplement of paper PMC10849652
